Data from publication PMC4336329 (PLoS ONE, 2015).
In all, about 310,000 compounds went through this assay and about 14,000 (4.5%) showed an effect of 50% or more. Effects have a minus sign here. This excerpt belongs to a sample that is enriched for strong results.

Target: human ether-à-go-go-related gene (hERG) potassium channel (human, UniProt Q12809)
Assay: primary screen, population patch clamp on CHO cells stably expressing hERG; higher = less effect of the substance
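Note: peak tail current of the secondary pulse compared with the same well before compound.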

human ether-à-go-go-related gene (hERG) potassium channel, sequence (Q12809 whole entry, looked up): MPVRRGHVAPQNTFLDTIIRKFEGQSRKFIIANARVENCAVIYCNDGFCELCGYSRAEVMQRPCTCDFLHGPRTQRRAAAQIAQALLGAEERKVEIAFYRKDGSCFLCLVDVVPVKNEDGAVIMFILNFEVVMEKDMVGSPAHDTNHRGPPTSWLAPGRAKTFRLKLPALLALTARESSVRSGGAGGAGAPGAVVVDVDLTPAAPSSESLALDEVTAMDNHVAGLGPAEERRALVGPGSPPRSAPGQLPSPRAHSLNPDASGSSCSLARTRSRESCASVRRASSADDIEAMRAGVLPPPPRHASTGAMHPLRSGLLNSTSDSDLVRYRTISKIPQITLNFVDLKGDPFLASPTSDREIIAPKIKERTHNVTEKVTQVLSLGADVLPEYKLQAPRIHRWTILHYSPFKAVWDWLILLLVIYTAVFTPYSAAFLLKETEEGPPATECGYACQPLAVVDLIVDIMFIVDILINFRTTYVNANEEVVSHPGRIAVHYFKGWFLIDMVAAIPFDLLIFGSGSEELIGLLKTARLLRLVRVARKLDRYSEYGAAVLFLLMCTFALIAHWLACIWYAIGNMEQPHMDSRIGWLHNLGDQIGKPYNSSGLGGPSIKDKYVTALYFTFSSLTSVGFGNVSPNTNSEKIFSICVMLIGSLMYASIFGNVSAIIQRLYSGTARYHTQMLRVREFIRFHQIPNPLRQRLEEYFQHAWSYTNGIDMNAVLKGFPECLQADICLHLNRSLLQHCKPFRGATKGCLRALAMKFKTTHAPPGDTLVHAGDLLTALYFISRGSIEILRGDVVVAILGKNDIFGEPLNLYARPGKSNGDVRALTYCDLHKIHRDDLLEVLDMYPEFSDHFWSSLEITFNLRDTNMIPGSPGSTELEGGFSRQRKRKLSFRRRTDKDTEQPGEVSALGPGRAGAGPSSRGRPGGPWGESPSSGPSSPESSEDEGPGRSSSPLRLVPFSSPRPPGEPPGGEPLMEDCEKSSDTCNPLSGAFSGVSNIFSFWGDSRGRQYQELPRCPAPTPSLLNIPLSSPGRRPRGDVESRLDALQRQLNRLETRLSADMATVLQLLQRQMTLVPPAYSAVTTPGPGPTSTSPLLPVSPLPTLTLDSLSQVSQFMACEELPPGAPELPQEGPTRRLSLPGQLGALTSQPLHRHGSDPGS

Point of comparison: `O=C(NCc1cccs1)C1CCN(S(=O)(=O)c2cccc([N+](=O)[O-])c2)CC1`, “hERG current change (%, negative = inhibition) at 10uM” value -15.7%. Against it:
- Cc1cc(NC(=O)C2CCN(S(=O)(=O)Cc3ccccc3)CC2)ccc1-n1cnnn1 — higher, -9.11%
- FC(F)(F)c1cnc(Sc2ncn[nH]2)c(Cl)c1 — higher, 4.22%
- CCOC(=O)c1c(C)[nH]c(C(=O)CN2C(=O)NC3(CCCC3)C2=O)c1C — higher, -1.87%
- CCOc1ccc(S(=O)(=O)N2CCN(CC)CC2)cc1NC(=O)c1ccccc1F — lower, -16.6%
- COc1ccc(CCC(=O)Nc2nc(C)c(C(=O)N(C)C)s2)cc1 — higher, -2.23%
- CS(=O)(=O)c1ccc(N2CCOCC2)c(S(C)(=O)=O)c1 — higher, -5.39%
- Cc1ccc(N2CCC(N3CCN(C)C(CCO)C3)CC2)cc1 (centres unmarked) — higher, 12.8%
- CC(C)CCN1CCN(C2CCN(c3ccc4c(c3)OCO4)CC2)CC1CCO (centres unmarked) — lower, -17.6%
- Cc1cc(F)ccc1N1CCC(N2CCN(C)C(CCO)C2)CC1 (centres unmarked) — higher, 22.1%
- Cc1cc(F)ccc1N1CCC(N2CCN(CCC(C)C)C(CCO)C2)CC1 (centres unmarked) — lower, -63.5%
- CC(C)CCN1CCN(C2CCN(c3ccccc3)CC2)CC1CCO (centres unmarked) — lower, -60.9%
- Cc1cc(F)ccc1N1CCC(N2CCN(C(C)C)C(CCO)C2)CC1 (centres unmarked) — lower, -24.7%
- O=C(CN1CCOCC1)NCCc1ccccc1 — higher, 16.4%
- NS(=O)(=O)c1ccc(NN=C2CCN(Cc3ccccc3)CC2)c([N+](=O)[O-])c1 — lower, -17.6%
- CCOC(=O)NC(=O)CSc1ccc2ccccc2n1 — higher, 14%
- CCC1(C(=O)OC)NC(c2ccco2)C2C(=O)N(c3ccc(F)cc3)C(=O)C21 (centres unmarked) — higher, 6.75%
- CCOC(=O)C1CCN(S(=O)(=O)c2cccc(-c3cn4ccccc4n3)c2)CC1 — lower, -60.4%
- Cc1nc(-c2cccc(S(=O)(=O)N3CCCCCC3)c2)cs1 — lower, -23.2%
- CCOC(=O)C1CCN(S(=O)(=O)c2cccc(-c3cn4cccnc4n3)c2)CC1 — lower, -24.7%
- CCOC(=O)C1CCN(S(=O)(=O)c2cccc(-c3cn4cc(C)ccc4n3)c2)CC1 — higher, -3.7%
- CCOC(=O)C1CCN(S(=O)(=O)c2cccc(-c3cn4cccc(C)c4n3)c2)CC1 — lower, -21.3%
- CCOC(=O)C1CCN(S(=O)(=O)c2cccc(-c3csc(C)n3)c2)CC1 — lower, -53.5%
- CCOC(=O)C1CCN(S(=O)(=O)c2cccc(-c3cn4cc(Cl)ccc4n3)c2)CC1 — lower, -58%
- Cc1nc(-c2cccc(S(=O)(=O)N3CCC(C)CC3)c2)cs1 — higher, -13.4%
- CC1CCN(S(=O)(=O)c2cccc(-c3cn4cc(Cl)ccc4n3)c2)CC1 — higher, -5.86%
- COc1ccccc1C(=O)NC(C)c1cccc2ccccc12 (centres unmarked) — higher, 8.02%
- C=CCN(C(=O)c1ccc(Cl)cc1)c1ccccc1C(=O)NCC(=O)O — higher, 21.1%
- CCC(NC(=O)NCCCn1ccnc1)(C(F)(F)F)C(F)(F)F — higher, 8.18%
- CC(C)c1ccc(N=c2c([N+](=O)[O-])nn(-c3ccc4c(c3)OCCO4)n2O)cc1 — higher, 1.98%
- COc1ccc(CSc2ccc(-c3nc4ccccn4c3NCc3ccccc3)cc2OC)cc1.O=C(O)C(F)(F)F — higher, 8.68%
- C=CCn1c(SCCCCCC)nc(O)cc1=O — higher, -4%
- Cc1ccccc1/C=N\NC(=O)c1ccccc1-n1cccc1 — higher, 18.5%
- COc1cccc(C2C(=O)c3ccccc3C2=O)c1 — higher, 16.9%
- NS(=O)(=O)c1ccc(CCNC(=O)CNCCc2ccccc2)cc1 — higher, 16.2%
- NS(=O)(=O)c1ccc(CCNCC(=O)NC2CC2)cc1 — lower, -64.1%
- NS(=O)(=O)c1ccc(CCNC(=S)NC2CCCC2)cc1 — higher, 11.2%
- O=C(CCNC(=O)c1ccccc1Cl)NCCCSc1ccccc1 — higher, -8.64%
- Br.Clc1ccc2nc(CN3CCCCC3)cn2c1 — lower, -32.7%
- CN(C)Cc1c(O)ccc2ccccc12 — higher, 0.0591%
- CN(C)Cc1cc2ccccc2c2c1COC2 — higher, -0.493%
- Cc1cc2ccc3ccccc3c2cc1CN(C)C.Cl — lower, -51.9%
- O=C(O)CCC(=O)N1N=C(c2ccc(Br)cc2)CC1c1ccc(Br)cc1 (centres unmarked) — higher, 20.6%
- Cc1ccc(C)c(C(=O)Nc2nc3ccccc3[nH]2)c1 — higher, 25.9%
- O=C(NCCc1ccccc1)C1CCN(C2CCN(Cc3ccc(CO)o3)CC2)CC1 — higher, 18.2%
- O=C(NCC1CCCO1)C1CCN(C2CCN(C(=O)CC3CCCC3)CC2)CC1 (centres unmarked) — higher, -10%
- O=C(NCC1CCCO1)C1CCN(C2CCN(C3CCCCCC3)CC2)CC1 (centres unmarked) — higher, 28.4%
- CCOc1cccc(CN2CCC(N3CCC(C(=O)NCC4CCCO4)CC3)CC2)c1 (centres unmarked) — higher, -10.5%
- O=C(NCC1CCCO1)C1CCN(C2CCN(Cc3cccs3)CC2)CC1 (centres unmarked) — lower, -64.2%
- Cc1ccccc1CN1CCC(N2CCC(C(=O)NCC3CCCO3)CC2)CC1 (centres unmarked) — higher, -1.07%
- Cc1cc(C)c(CN2CCC(N3CCC(C(=O)NCC4CCCO4)CC3)CC2)cc1C (centres unmarked) — lower, -24.4%
- O=C(NCCc1ccccc1)C1CCN(C2CCN(Cc3ccco3)CC2)CC1 — lower, -62.7%
- O=C(NCC1CCCO1)C1CCN(C2CCN(Cc3ccco3)CC2)CC1 (centres unmarked) — lower, -51%
- O=C(NCC1CCCO1)C1CCN(C2CCN(CCCC3CCCC3)CC2)CC1 (centres unmarked) — lower, -58%
- O=C(NCCc1ccccc1)C1CCN(Cc2ccccc2F)CC1.O=C(O)C(=O)O — higher, 1.53%
- Cc1ccc(CN2CCC(N3CCC(C(=O)NCC4CCCO4)CC3)CC2)o1 (centres unmarked) — higher, -4.02%
- Cc1ccc(C(=O)Nc2cc(C(C)C)c(O)c(C(C)C)c2)cc1 — higher, -4.12%
- CC(=O)[C@@H]1[C@@H](C)N(Cc2ccccc2)C(=O)N[C@H]1c1cccc(C(F)(F)F)c1 — higher, 5.55%
- Cc1nnsc1C(=O)Nc1ccccc1 — higher, 18.2%
- O=C(N/N=C/c1ccc(F)cc1)c1cccc(NC(=O)c2ccc(F)cc2)c1 — higher, -4.54%
- O=C(Nc1cccc(-n2cnnn2)c1)c1ccco1 — higher, -0.205%
- COc1ccc(NC(=S)N2CCC(N(C)CCN3CCOCC3)CC2)cc1Cl — lower, -26.8%
- CN(C)c1nc(N(C)C)nc(N(C#N)CCCl)n1 — higher, 8.89%
- COc1ccc(-c2noc(-c3ccoc3C)n2)cc1 — higher, 39.5%
- Cc1noc(N)c1C1(O)C(=O)Nc2c(Cl)cc(Cl)cc21 (centres unmarked) — higher, 0.32%
- CCOc1ccc(CCN2C(=O)c3ccc(C(=O)O)cc3C2=O)cc1OCC — higher, -3.15%
- COc1ccc(C2CC(c3cccs3)=NN2C(=O)COC(=O)C2CCCCC2)cc1OC (centres unmarked) — lower, -18.1%
- CC(=O)c1c(N2CCN(C)CC2)nc(=S)n(-c2cc(C)ccc2C)c1C — higher, 28.7%
- CC(C)(C)C(=O)Nc1ccc(S(=O)(=O)N2CCCC2)cc1 — higher, 4.25%
- COc1ccc(CC(=O)Nc2cc(NC(=O)Cc3ccc(OC)c(OC)c3)cc(C(=O)O)c2)cc1OC — higher, 14.3%
- CN(c1ccccc1)c1nc(N)c([N+](=O)[O-])c(NCc2ccccc2)n1 — higher, 17.6%
- O=C(NC1CCS(=O)(=O)C1)c1cc(-c2ccccc2)nc2ccccc12 (centres unmarked) — higher, 13.6%
- O=C(c1cc(-c2ccc(F)cc2)nc2ccccc12)N1CCN(C2CCS(=O)(=O)C2)CC1 (centres unmarked) — lower, -69%
- COc1ccc(-c2cc(C(=O)N3CCCC3)c3ccccc3n2)cc1 — higher, -2.31%
- Cc1ccc(-c2cc(C(=O)N3CCN(c4ncccn4)CC3)c3ccccc3n2)cc1 — lower, -40.9%
- Cc1ccc(-c2cc(C(=O)N3CCN(C4CCS(=O)(=O)C4)CC3)c3ccccc3n2)cc1 (centres unmarked) — lower, -60.7%
- O=C(c1cc(-c2ccccc2)nc2ccccc12)N1CCN(C2CCS(=O)(=O)C2)CC1 (centres unmarked) — lower, -25%
- Cc1ccccc1C(=O)Oc1cccc(Nc2ncnc3ccccc23)c1 — higher, -3.38%
- CCC(C)NC(=O)CN1C(=O)NC2(CCOc3ccccc32)C1=O (centres unmarked) — higher, -9.56%
- CCCNC(=O)Cc1ccsc1 — higher, 9.93%
- Fc1ccc(NC(=S)NCCc2ccccc2)c(F)c1F — higher, -1.12%
- CCC(Sc1nnc(C)c(=O)[nH]1)C(=O)Nc1cccc2ccccc12 (centres unmarked) — higher, 10%
- O=C(CCCc1nc2ccccc2s1)NCc1cccnc1 — higher, 0.483%
- C/C(=N\NC(=O)CN1CCN(S(=O)(=O)c2ccc(C)cc2)CC1)c1ccc(O)cc1 — higher, -6.97%
- C/C(=N/NC(=O)CN1CCN(S(=O)(=O)c2ccc(Br)cc2)CC1)c1ccncc1 — lower, -80.3%
- C/C(=N\NC(=O)CN1CCN(S(=O)(=O)c2ccc(C)cc2)CC1)c1ccncc1 — lower, -77.1%
- NC(=O)CN1CCN(S(=O)(=O)c2ccc(Br)cc2)CC1 — higher, 22.4%
- C/C(=N\NC(=O)CN1CCN(S(=O)(=O)c2ccc(C)cc2)CC1)c1cccnc1 — lower, -46.9%
- C/C(=N\NC(=O)CCc1ccc(S(=O)(=O)N2CCOCC2)cc1)c1ccc(Br)cc1 — higher, 6.98%
